Data: PubChem BioAssay AID743395 (Broad Institute, 2014)
Hit rate of the full screen: of about 1,200 compounds, about 480 (40%) were called active. How the calls were made is not given here. So high a share suggests a set chosen from earlier hits. These entries were drawn from the full list. Measured potencies and affinities stand elsewhere.

Test: HepG2 cell cytotoxicity, dose response, cytotoxicity control, CellTiter-Glo luminescence, cherry-pick, set 2 (AID 743395)
Conditions: HepG2 viability, CellTiter-Glo ATP luminescence, 72 h; series mostly up to 26 µM
With `COC(=O)CNc1cc(S(=O)(=O)N2CCCCC2)ccc1Oc1ccc(C(=O)OC)cc1` the outcome was “inactive”. In the case of `COc1ccccc1CNC(=O)Cn1cnnn1`, the outcome is reported as “inactive”. With `COc1ccc(NC(=O)C(CC(=O)O)Cc2ccc(Cl)cc2)cc1` (stereo unspecified) the outcome was “inactive”. For `C#Cc1ccc(C(=O)Nc2ccc(N3CCC(C)CC3)c(C(N)=O)c2)cc1`, the outcome was “inactive”. With `COc1ccccc1/C=C/C=N/NC(=O)CCn1cnc2ccccc21` the outcome was “inactive”. In the case of `Cc1ccc(OCC(=O)Nc2ccc3c(c2)ncn3C)cc1`, the outcome is reported as “inactive”. In the case of `C[C@H]1CN([C@@H](C)CO)S(=O)(=O)c2ccc(C#Cc3ccccc3F)cc2O[C@H]1CN(C)C(=O)c1ccc2c(c1)OCO2`, the outcome is reported as “inactive”. In the case of `COc1cc(/C=N/NC(=O)c2cc(-c3c(C)nn(-c4ccccc4)c3C)n[nH]2)ccc1O`, the outcome is reported as “inactive”. For `COc1ccc(/C=N/NC(=O)c2cccnc2)cc1CSc1ccccn1`, the outcome was “inactive”. For `CC#CCOCC1CNC(=O)O1` (stereo unspecified), the outcome was “inactive”. In the case of `CCCN1[C@H](C(=O)N2CCOCC2)[C@@H](CO)[C@@H]2Cn3c(ccc(/C=C/c4ccccc4)c3=O)[C@@H]21`, the outcome is reported as “inactive”. For `O=C(COC(=O)C1CCC1)Nc1cc(S(=O)(=O)N2CCOCC2)ccc1Cl`, the outcome was “inactive”. In the case of `CCOc1ccc(S(=O)(=O)N2CCOCC2)cc1NC(=O)CSCC(=O)Nc1ccc(OC)cc1`, the outcome is reported as “inactive”. For `COC(=O)[C@H](CCSC)NC(=O)Cn1cc(C)c(=O)[nH]c1=O`, the outcome was “inactive”. With `COCOc1cccc(CN2CCC2(C)C(=O)Nc2ccc(C)c(O)c2)c1` (stereo unspecified) the outcome was “inactive”. With `CCN(C(=O)CSc1nnc(C)n1-c1ccc(C)cc1)c1c(N)n(Cc2ccccc2)c(=O)[nH]c1=O` the outcome was “inactive”. In the case of `COc1ccc(S(=O)(=O)Nc2ccc3c(c2)C(=O)N([C@@H](C)CO)C[C@H](C)[C@H](CN(C)Cc2ccc(Cl)c(Cl)c2)OCCCC[C@@H](C)O3)cc1`, the outcome is reported as “inactive”. With `COc1ccc(NC(=O)N(C)C[C@H]2Oc3c(cccc3N(C)C)C(=O)N([C@H](C)CO)C[C@H]2C)cc1` the outcome was “inactive”. With `Cc1ccc(S(=O)(=O)Nc2ccc3c(c2)C(=O)N([C@@H](C)CO)C[C@H](C)[C@H](CN(C)S(=O)(=O)c2ccc(Cl)cc2)OCCCC[C@@H](C)O3)cc1` the outcome was “inactive”. For `Cc1ccc(N2CC(C(=O)N(C)CC(=O)Nc3ccc(Cl)c(C(F)(F)F)c3)CC2=O)cc1` (stereo unspecified), the outcome was “inactive”. For `COc1ccc(OCC(=O)NNC(=O)CCc2ccccc2)cc1`, the outcome was “inactive”. In the case of `Cn1nc(C(=O)NNC(=O)CCOc2ccc(C(C)(C)C)cc2)c2ccccc2c1=O`, the outcome is reported as “inactive”. With `O=c1cc(-c2ccccc2)[nH]c2ccc(F)cc12` the outcome was “inactive”. In the case of `O=C(Nc1ccc(F)cc1)Nc1ccc(N2CCOCC2)c2nonc12`, the outcome is reported as “inactive”. For `COC(=O)c1ccc(C(=O)NC2CCCc3c2cnn3-c2ccc(C)c(C)c2)cc1` (stereo unspecified), the outcome was “inactive”. In the case of `O=C(N/N=C/c1ccccc1OC(F)F)c1cc(-c2ccncc2)nc2ccccc12`, the outcome is reported as “inactive”. With `O=C(CN1CCN(S(=O)(=O)c2ccc(F)c(Cl)c2)CC1)N1CCc2ccccc2C1` the outcome was “inactive”. For `Cc1ccc(C)c(NC(=O)CSc2nc3c(c(=O)n2C)SC(C)C3)c1` (stereo unspecified), the outcome was “inactive”. For `Cc1ccc(NC(=O)c2c(C)noc2C)cc1S(=O)(=O)N1CCOCC1`, the outcome was “inactive”. In the case of `COC(=O)c1c(-c2ccc(C)cc2)csc1NC(=O)c1c(-c2ccccc2)noc1C`, the outcome is reported as “inactive”. In the case of `O=C(CSc1nc2ccccc2n1-c1ccccc1)Nc1ncc(Cl)cc1Cl`, the outcome is reported as “inactive”. With `O=C(COc1ccc(F)cc1Cl)Nc1cccc(S(=O)(=O)N2CCCCCC2)c1` the outcome was “inactive”. With `O=S1(=O)CCN(C(CO)c2ccccc2)CC1` (stereo unspecified) the outcome was “inactive”. For `COc1ccc(/C=C2\SC(=O)N(CCNC(=O)C3=COCCO3)C2=O)cc1`, the outcome was “inactive”. For `CC1(c2ccc3ccccc3c2)CCC(=O)O1` (stereo unspecified), the outcome was “inactive”. For `COc1ccc(S(=O)(=O)N2CCN(CCOc3ccccc3Cl)CC2)cc1OC`, the outcome was “inactive”. In the case of `COc1cc(/C=C2\SC(=S)N(NC(=O)c3ccncc3)C2=O)ccc1O`, the outcome is reported as “inactive”. In the case of `CCCCN1C(=O)/C(=C/C=C2\Oc3ccccc3N2CC)SC1=S`, the outcome is reported as “inactive”. In the case of `O=C(CCNS(=O)(=O)c1cccc(C(F)(F)F)c1)NC1CC1`, the outcome is reported as “inactive”. In the case of `Clc1ccc(CSc2nncn2-c2ccc3c(c2)OCCO3)cc1`, the outcome is reported as “inactive”. In the case of `O=C(c1cccnc1)N1CC[C@@H]2[C@H](CO)Nc3ccc(C4=CCCCC4)cc3[C@@H]21`, the outcome is reported as “inactive”. With `O=S(=O)(c1ccc(F)cc1)N1CC[C@@H]2[C@@H](CO)Nc3ccc(-c4ccc(F)cc4)cc3[C@@H]21` the outcome was “inactive”. In the case of `COc1ccc(S(=O)(=O)N2CC[C@@H]3[C@@H](CO)Nc4ccc(C5=CCCCC5)cc4[C@@H]32)cc1`, the outcome is reported as “inactive”. With `COc1ccc(S(=O)(=O)N2CC[C@@H]3[C@@H](CO)Nc4ccc(-c5ccc(C#N)cc5)cc4[C@@H]32)cc1` the outcome was “inactive”. For `Cc1ccc(S(=O)(=O)N2CCN(C(=O)CN(Cc3ccco3)Cc3cccs3)CC2)cc1`, the outcome was “inactive”. In the case of `CCN(C(=O)COC(=O)c1cccc2ccccc12)c1c(N)n(Cc2ccccc2)c(=O)[nH]c1=O`, the outcome is reported as “inactive”. In the case of `O=C(Nc1ccc(F)cc1)C1CCN(C(=O)c2ccc(F)cc2)CC1`, the outcome is reported as “inactive”. In the case of `COc1cccc(-c2nnc(SCC(=O)NC3CCS(=O)(=O)C3)n2C)c1` (stereo unspecified), the outcome is reported as “inactive”. In the case of `O=C(NCc1ccccn1)c1n[nH]c(=O)c2ccccc12`, the outcome is reported as “inactive”. In the case of `O=C(Cc1ccsc1)OCC(=O)c1ccccc1`, the outcome is reported as “inactive”. For `CCC(=O)c1ccc(OCC(=O)OCC(=O)N2CCc3ccccc3C2)cc1`, the outcome was “inactive”. For `COc1c(O[C@@H]2O[C@H](CO)[C@@H](O)[C@H](O)[C@H]2O)cc2c(c1OC)-c1ccc(SC)c(=O)cc1C(NC(C)=O)CC2` (stereo partly specified), the outcome was “inactive”. In the case of `CCN(CC)c1ccc2c(cc1=O)[C@@H](NC)CCc1cc(OC)c(OC)c(OC)c1-2`, the outcome is reported as “inactive”. With `CN[C@H]1CCc2cc(OC)c(OC)c(OC)c2-c2ccc(N(C)CC(OC)OC)c(=O)cc21` the outcome was “inactive”. In the case of `CO[C@H]1CN(C)C(=O)c2cc(NC(C)=O)ccc2OC[C@H](C)N(C(=O)c2ccncc2)C[C@H]1C`, the outcome is reported as “inactive”. In the case of `CCOC(=O)CSC1=C(C#N)C(c2ccc(C)s2)CC(=O)N1` (stereo unspecified), the outcome is reported as “inactive”. In the case of `CN(C(=O)c1ccccc1OC1CCN(S(C)(=O)=O)CC1)C1CCOC1` (stereo unspecified), the outcome is reported as “inactive”. With `COCCOC(=O)c1[nH]c2c(c1C)C(=O)CC(c1cccs1)C2` (stereo unspecified) the outcome was “inactive”. With `O=C1C=CN(C2OC(CO)C(O)C2O)C(=O)C1` (stereo unspecified) the outcome was “inactive”. In the case of `Nc1ccn([C@H]2C[C@H](O)[C@@H](CO)O2)c(=O)n1`, the outcome is reported as “inactive”. With `Nc1ccn([C@@H]2O[C@H](C(=O)NCC(F)(F)F)[C@@H](O)[C@H]2O)c(=O)n1` the outcome was “inactive”.
